Measured values as given in paper PMC10726135, “HNF4α isoforms regulate the circadian balance between carbohydrate and lipid metabolism in the liver”.
In all, about 18,000 sequences were measured (“log2 normalized intensity”: median about 0.39, highest 2% from about 6.6 on). Only a selection was taken, and the highest values are over-represented in it overall.

target: T1, HNF4alpha2 (COS-7 nuclear extract) (Homo sapiens, UniProt P41235 1-474); test: protein-binding microarray; COS-7 nuclear extract on double-stranded Agilent 4x180k PBM; binding buffer, salt, pH and temperature not given in the material; high values mean tight binding; conditions: chain copies: 2; label: 3' end of strand 1 on the slide; dsDNA, one strand shown
T1 sequence: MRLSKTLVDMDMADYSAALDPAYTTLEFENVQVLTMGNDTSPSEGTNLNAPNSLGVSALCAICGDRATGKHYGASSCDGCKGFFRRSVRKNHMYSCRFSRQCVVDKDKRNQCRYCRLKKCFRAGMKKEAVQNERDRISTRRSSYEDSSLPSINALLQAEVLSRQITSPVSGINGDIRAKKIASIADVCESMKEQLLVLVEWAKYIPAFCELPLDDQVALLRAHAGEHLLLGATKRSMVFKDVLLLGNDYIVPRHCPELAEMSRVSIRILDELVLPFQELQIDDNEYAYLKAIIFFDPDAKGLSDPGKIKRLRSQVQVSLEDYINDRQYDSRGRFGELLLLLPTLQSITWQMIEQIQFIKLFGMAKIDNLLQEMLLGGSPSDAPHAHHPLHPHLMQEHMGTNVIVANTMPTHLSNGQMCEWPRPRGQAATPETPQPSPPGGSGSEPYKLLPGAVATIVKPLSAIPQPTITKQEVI
Method in brief: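 Nuclear extracts came from COS-7 cells transiently transfected by CaPO4 with a human HNF4α isoform expression vector. They were applied to a custom Agilent SurePrint G3 4x180k array of ~60-nt oligonucleotides, made double-stranded, with ~44,000 test sequences spotted in quadruplicate. Bound HNF4α was imaged at 2-µm resolution on an Agilent G2565CA scanner. Binding signal was taken as background-corrected, normalized gProcessedSignal from Agilent software.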

| Sequence | binding signal |
| --- | --- |
| CATGCTCTTGGAATGTTGAACCTTTCTTTGGCCTAGGGAGATTAGAGTATCGGTCGA | 2.64 log2 normalized intensity |
| GGGTTTGTTTTTTGCCCTTTGTACCCACACGCCTAGGGAGATTAGAGTATCGGTCGA | 7.67 log2 normalized intensity |
| ACCTTTGACCCTTCTCTGGGAGAAAGGGAGGCCTAGGGAGATTAGAGTATCGGTCGA | 2.99 log2 normalized intensity |
| GGGGCAGAGTGAGCAGCACTTTTGGAGTTTGCCTAGGGAGATTAGAGTATCGGTCGA | 1.51 log2 normalized intensity |
| GTTCTATGGGATGACCTTTGAGCAATAGGAGCCTAGGGAGATTAGAGTATCGGTCGA | 5.15 log2 normalized intensity |
| GGCCTTGGGCCACCTGAGACAGTTTATGCCGCCTAGGGAGATTAGAGTATCGGTCGA | -0.994 log2 normalized intensity |
| TCTACCTGACCTCCCAAAATTCTTCACATAGCCTAGGGAGATTAGAGTATCGGTCGA | -0.0778 log2 normalized intensity |
| GAACCTGCCCTCTGTCCCATGGTGTACAAGGCCTAGGGAGATTAGAGTATCGGTCGA | 1.26 log2 normalized intensity |
| GTGTGCAATTAGAGCAAAGGTTACTGCAGAGCCTAGGGAGATTAGAGTATCGGTCGA | 2.62 log2 normalized intensity |
| ATCTGGTGGTGGTTCTTGTTTCATTGCACAGCCTAGGGAGATTAGAGTATCGGTCGA | 1.84 log2 normalized intensity |
| GAAAAGGCCTGACCTTTGCCCTCTGGCCCTGCCTAGGGAGATTAGAGTATCGGTCGA | 9.1 log2 normalized intensity |
| GTGGGCAAGTTATCTCGGGGTGGCATGTATGCCTAGGGAGATTAGAGTATCGGTCGA | 1.14 log2 normalized intensity |
| AGACAACCTTTGGTCACTTGTAAGATACTGGCCTAGGGAGATTAGAGTATCGGTCGA | 2.43 log2 normalized intensity |
| CGCTCCCCGACCTCCTGCTGCAGCTCTGGGGCCTAGGGAGATTAGAGTATCGGTCGA | 0.0682 log2 normalized intensity |
| TAACGGTGAGGGAGGAGACTTTGACCTCTGGCCTAGGGAGATTAGAGTATCGGTCGA | 6.61 log2 normalized intensity |
| GTACTTTGTACATGGGAATAGACATTCCAGGCCTAGGGAGATTAGAGTATCGGTCGA | 2.04 log2 normalized intensity |
| AAGCAAACAAAACACGGACTTTGAAGCTCCGCCTAGGGAGATTAGAGTATCGGTCGA | 1.95 log2 normalized intensity |
| AAACTCTGAAGGCAAATTCTTAGAATTGCAGCCTAGGGAGATTAGAGTATCGGTCGA | -0.775 log2 normalized intensity |
| TTCCACCTGGAATGCACTTGTTCCGGATAGGCCTAGGGAGATTAGAGTATCGGTCGA | 1.11 log2 normalized intensity |

| Sequence | binding signal |
| --- | --- |
| CTATTTCTGACCTTTGCACCAGAGATAATAGCCTAGGGAGATTAGAGTATCGGTCGA | 5.8 log2 normalized intensity |
| TGCACATTCCCTCCAGCAGGGGATGCCCTTGCCTAGGGAGATTAGAGTATCGGTCGA | 2.38 log2 normalized intensity |
| CCTTTCCCCGCCCCGCGTCCGTGCACCCTTGCCTAGGGAGATTAGAGTATCGGTCGA | 4.42 log2 normalized intensity |
| TGAGTCTGGTGTTTCCCTGTTTGCTTCTGCGCCTAGGGAGATTAGAGTATCGGTCGA | 0.819 log2 normalized intensity |
| GCCAGCCAGGGCCACCCATCAGTGGACTTTGCCTAGGGAGATTAGAGTATCGGTCGA | 6.63 log2 normalized intensity |
| GATGGGCCAGGCAGGACAGTTTTGTGTGTTGCCTAGGGAGATTAGAGTATCGGTCGA | 1.11 log2 normalized intensity |
| AGATGGGGTGAACTTTGGACCACATATAGAGCCTAGGGAGATTAGAGTATCGGTCGA | 7.14 log2 normalized intensity |
| GGATCGGAACCCCACCCCCACGCCCCCCAGGCCTAGGGAGATTAGAGTATCGGTCGA | 7 log2 normalized intensity |
| GCCACCCATCAGTGGACTTTGACCTTGTTTGCCTAGGGAGATTAGAGTATCGGTCGA | 10.6 log2 normalized intensity |
| GGGCTTTTGTCACATTCCAGACTTTGTACAGCCTAGGGAGATTAGAGTATCGGTCGA | 4.95 log2 normalized intensity |
| CCACAGAATCGCCCCACCCTGCCTGGGTAGGCCTAGGGAGATTAGAGTATCGGTCGA | 1.35 log2 normalized intensity |
| TTCAAATTCTTTGCCATGACCTTTGAAGCCGCCTAGGGAGATTAGAGTATCGGTCGA | 6.75 log2 normalized intensity |
| CTTTGACCCTGTTTTGTAAACTCCCTTTGAGCCTAGGGAGATTAGAGTATCGGTCGA | 1.78 log2 normalized intensity |
| AAGGCTGCAAGCAAACCTGCCCTTTGCTCCGCCTAGGGAGATTAGAGTATCGGTCGA | 5.57 log2 normalized intensity |
| GGACTTCGAATGGTATGCTAGAGTACTTGGGCCTAGGGAGATTAGAGTATCGGTCGA | 1.23 log2 normalized intensity |
| GTTATCTATGGAACATGGACTTTGAACCTCGCCTAGGGAGATTAGAGTATCGGTCGA | 10.3 log2 normalized intensity |
| GGACTTGATCCAGGGCAAAGGTCATAATTTGCCTAGGGAGATTAGAGTATCGGTCGA | 6.98 log2 normalized intensity |
| CTAGGAAACTGACCTTTGCTCATGACTATTGCCTAGGGAGATTAGAGTATCGGTCGA | 5.53 log2 normalized intensity |
| CCTGGCCATTTCTCAGGTTGTGTTTGCAGTGCCTAGGGAGATTAGAGTATCGGTCGA | 1.53 log2 normalized intensity |

| Sequence | binding signal |
| --- | --- |
| TTATATCAGAGGAATGTCTGACCAACCTGTGCCTAGGGAGATTAGAGTATCGGTCGA | 0.0786 log2 normalized intensity |
| ATAGTTGACCCTTGAACAATGTGGGGGTCGGCCTAGGGAGATTAGAGTATCGGTCGA | 3.7 log2 normalized intensity |
| TATTCAAACAGAGGACAGTTGTGTTTGTTGGCCTAGGGAGATTAGAGTATCGGTCGA | 1.96 log2 normalized intensity |
| CTGCAAAGAAGTCAAACTTTGGACCCACTGGCCTAGGGAGATTAGAGTATCGGTCGA | 5.97 log2 normalized intensity |
| GCCAACAACTAGGGCAAAGGTTAGCTTGGAGCCTAGGGAGATTAGAGTATCGGTCGA | 4.27 log2 normalized intensity |
| CTATTGTCCTATGACCCTGCCAAATCCCCCGCCTAGGGAGATTAGAGTATCGGTCGA | 4.52 log2 normalized intensity |
| TTGCTTAAGCATAGCAAAAGTGACCTTTGCGCCTAGGGAGATTAGAGTATCGGTCGA | 8.56 log2 normalized intensity |
| CTTGTCCAACTCCCCTCCCAAGGCAGCAATGCCTAGGGAGATTAGAGTATCGGTCGA | 4 log2 normalized intensity |
| TTTATGACCTTTGACTGCAGAAGATAAGAAGCCTAGGGAGATTAGAGTATCGGTCGA | 3.94 log2 normalized intensity |
| TTCTGTCCTCTCAAAGTCCACCCGGCCAGCGCCTAGGGAGATTAGAGTATCGGTCGA | 4.04 log2 normalized intensity |
| TTACAACGCTGTTGTCTGTGACTGGGGTCAGCCTAGGGAGATTAGAGTATCGGTCGA | 3.66 log2 normalized intensity |
| GTCTTGAGCGCAAATGATCAAAGGTCGGTTGCCTAGGGAGATTAGAGTATCGGTCGA | 5.6 log2 normalized intensity |
| AAGAAGGTTTACTCAAGCAAAAAGTTTGGAGCCTAGGGAGATTAGAGTATCGGTCGA | 0.467 log2 normalized intensity |
| GAACAGGTCAAAGGTCAGTTTCTTTAAGACGCCTAGGGAGATTAGAGTATCGGTCGA | 7.04 log2 normalized intensity |
| CACCTTCAGTCACACTGTTTGCGCAAACTAGCCTAGGGAGATTAGAGTATCGGTCGA | -0.824 log2 normalized intensity |
| ACACTGCCATTTAAAAGTTTCCCTTGATCAGCCTAGGGAGATTAGAGTATCGGTCGA | 0.876 log2 normalized intensity |
| GAGCAGGGTATCAGTTGAACAGAATAGAGGGCCTAGGGAGATTAGAGTATCGGTCGA | -0.996 log2 normalized intensity |
| CCTGCATATCCTGACTGCTGACCTTTAAGCGCCTAGGGAGATTAGAGTATCGGTCGA | 4.85 log2 normalized intensity |
